Bioassay records as filed in PubChem.
FGF22 binding: binders of human FGF22 protein, primary screen, FGF22 synaptogenesis inhibitor project, biophysical, thermal shift, single point; Fibroblast growth factor 22 (Homo sapiens), Q9HCT0; recombinant FGF22 thermal shift, SYPRO orange fluorescence; percent of sucrose octasulfate shift, DMSO zero; activity (Tm shift, normalised), % at 9.99 µM; 340,000 tested, 1.5% active; AID 651658, 2012;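 active = mean Tm shift, scaled 0 neutral to 100 positive control, at about 1.3% or above, every replicate too, limit read from the data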
ADAM10 inh: human ADAM10 inhibitors, primary screen, biochemical, QFRET, HTS; recombinant ADAM10, EDANS/DABCYL FRET peptide cleavage, 3 h; AID 720582, 2013; inhibition, % at 7 µM; 370,000 tested, 0.62% active;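 active = inhibition above a per-campaign cutoff equal to the mean of compounds falling between control-based bounds plus 3 SD, cut at about 20% in these data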;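 also: 0% = DMSO wells while the 100% control is not disclosed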
proKLK7 act: proKLK7 zymogen activators, primary screen, biochemical, fluorescence intensity; Kallikrein-7 (Homo sapiens), P49862; purified proKLK7, EDANS-DABCYL substrate fluorescence; 100% is mature enzyme control, 0% vehicle; 370,000 tested, 0.9% active; AID 652039, 2013; activation, % at 7 µM;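 active = activation above the mean of all tested compounds plus 3 SD, computed per campaign excluding outliers beyond control limits, cut at about 13% in these data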
ADAM17 inh: ADAM17 inhibitors, primary screen, biochemical, QFRET; Disintegrin and metalloproteinase domain-containing protein 17 (Homo sapiens), P78536; recombinant ADAM17, EDANS/DABCYL FRET peptide cleavage; inhibition, % at 6.95 µM; 370,000 tested, 0.83% active; AID 720648, 2013;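 active = inhibition above the mean of compounds lying between control limits plus 3 SD, set per campaign, cut at about 8.5% in these data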;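 also: 0% = DMSO-only wells as the low control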
Target sequence (P78536 215-824 limits assumed): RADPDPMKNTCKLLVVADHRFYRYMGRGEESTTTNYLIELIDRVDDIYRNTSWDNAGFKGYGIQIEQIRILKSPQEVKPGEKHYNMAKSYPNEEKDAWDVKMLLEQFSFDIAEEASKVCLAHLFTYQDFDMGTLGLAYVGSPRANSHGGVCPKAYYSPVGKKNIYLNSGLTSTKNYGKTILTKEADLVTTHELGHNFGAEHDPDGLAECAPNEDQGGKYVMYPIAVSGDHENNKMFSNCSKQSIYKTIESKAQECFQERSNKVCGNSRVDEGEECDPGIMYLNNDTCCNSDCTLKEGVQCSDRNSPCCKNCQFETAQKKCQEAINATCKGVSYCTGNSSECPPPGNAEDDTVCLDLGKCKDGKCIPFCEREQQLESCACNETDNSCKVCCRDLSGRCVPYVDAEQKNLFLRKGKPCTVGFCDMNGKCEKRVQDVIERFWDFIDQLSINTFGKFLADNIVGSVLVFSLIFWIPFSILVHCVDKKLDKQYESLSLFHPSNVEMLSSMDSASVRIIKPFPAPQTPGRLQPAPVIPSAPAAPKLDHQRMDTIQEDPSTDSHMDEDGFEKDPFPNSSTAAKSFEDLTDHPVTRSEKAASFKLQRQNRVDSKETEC
Ecoli rRNA inh: reduced GFP signal of wild-type E. coli, primary screen, bacterial rRNA inhibitor project, GFP/RFP fluorescence, OD600, single point. AID 720706, 2013. 350,000 tested, 1.6% active. GFP signal change (wild-type ribosome), % (test concentration not listed). E. coli WT GFP vs humanized-ribosome RFP mutants, 24 h; stronger effect = lower value; DMSO median 0, no signal -100;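 active = significant combined selectivity score with lowered wild-type GFP, culture density cut under 30%, mutant RFP and density less affected; inactive = any of these conditions unmet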
ADAM10 confirm: human ADAM10 inhibitors, confirmation, biochemical, QFRET, triplicate; 2,100 tested, 1% active; inhibition, % at 6.95 µM; shares compounds with ADAM10 inh; AID 743208, 2013; ADAM10 QFRET peptide cleavage, EDANS fluorescence;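 active = inhibition above about 20% chosen separately for each screening run, limit read from the data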;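 also: 0% = DMSO wells and 100% = marimastat wells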
ADAM17 counter: ADAM17 inhibitors, counter-screen for ADAM10 exosite inhibitor project, biochemical, QFRET, high throughput. shares compounds with ADAM10 inh. ADAM17 QFRET peptide cleavage, EDANS fluorescence. inhibition, % at 6.95 µM. 2,100 tested, 0.5% active. AID 743214, 2013;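 active = mean triplicate inhibition above the solvent-only control wells' mean plus 3 SD, cut at about 12% in these data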;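 also: 0% = DMSO wells and 100% = marimastat wells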
Starred values were filed as active, the others as inactive; . = not tested or not shown; ! = not confirmed by another sample. Compounds with a hit are over-represented: about 3.8% of the library has one in this group of screens.

SMILES | FGF22 binding | ADAM10 inh | proKLK7 act | ADAM17 inh | Ecoli rRNA inh | ADAM10 confirm | ADAM17 counter
Nc1ncnc(N)c1N=Nc1ccccc1 | 0 | 6 | 0 | 2 | 9 | . | .
Cc1ccc(NC(=S)Nc2ccc(F)cc2)c(C)c1 | 44* | 21* | 0 | 0 | -9 | 0 | 0
CC1Cc2ccccc2N1C(=O)c1ccc(N2CCCC2)c([N+](=O)[O-])c1 (stereo unspecified) | 0 | 24* | 0 | 5 | -33 | 1 | 0
O=C(COC(=O)c1ccccc1O)Nc1cccc(S(=O)(=O)NC2=NCCCCC2)c1 | 0 | 10 | 3 | -3 | -2 | . | .
C=CCC[C@@H](Cc1ccc(F)cc1)C(=O)OC[C@@H]1CCCN1C(=O)[C@@H](CC=C)CC(=O)N(CCO)Cc1ccccc1 | 0 | 21* | 0 | 4 | 10 | 1 | 1
O=S(Cc1ccc(Br)cc1)Cc1nnc(SCc2ccc(Br)cc2)n1-c1ccccc1 (stereo unspecified) | 0 | 22* | 0 | 8 | -22 | 6 | 2
O=C(CSc1c2c(nc3ccc(Cl)cc13)CCCC2)NCCCN1CCOCC1 | . | 3 | 0 | 1 | . | . | .
O=C1CCCCC1C(Nc1ccc(Br)cc1)c1ccccc1 (stereo unspecified) | . | 13 | 0 | 4 | . | . | .
N#C/C(=N\Nc1cccc(F)c1)C(=N)N1CCCCCC1 | 0 | 3 | -1 | 3 | 17 | . | .
O=C1N(CCCO)CCC12CCC(c1ccccc1)CC2 (stereo unspecified) | . | 88*! | 0 | 3 | . | 1 | 0
CC(=O)NC(c1ccc(F)c(F)c1)c1nc(-c2cccc(C(C)C)c2)cs1 (stereo unspecified) | -1 | 20* | 0 | 7 | -3 | 3 | 2
O=C(Nc1ccc(F)cc1)N[C@H]1CC[C@H](CCn2cc(-c3ccccc3F)nn2)O[C@H]1CO | 0 | . | . | . | 0 | . | .
OC(c1ccc(F)cc1)c1nc(-c2ccc(F)c(Cl)c2)cs1 (stereo unspecified) | 0 | 20* | -1 | 8 | -67 | 7 | 2
CCCN1[C@H](C(=O)OC)[C@@H](CO)[C@@H]2Cn3c(ccc(-c4cccnc4)c3=O)[C@@H]21 | . | . | . | . | 2 | . | .
COc1cc(CNc2nc3c(C)cc(C)cc3s2)ccc1O | 0 | 22* | 0 | 4 | -37 | 0 | 0
COc1ccccc1C(=O)NCCC(=O)Nc1ccc(S(=O)(=O)N2CC(C)CC(C)C2)cc1 (stereo unspecified) | 0 | 29* | 1 | 9.6* | -1 | 3 | 1
COc1ccc(S(=O)(=O)NC(C)C(=O)Nc2cccc(C(C)=O)c2)cc1 (stereo unspecified) | . | 31* | 0 | 6 | . | 0 | 1
CCC(=O)N1CCC2(CC1)CN(Cc1ccc3c(c1)OCO3)[C@@H](CO)c1c2c2ccc(OC)cc2n1C | 0 | . | . | . | -4 | . | .
COc1ccc(N2CCN(C(=S)Nc3ccc(C)cc3C)CC2)cc1 | 0 | 21* | 0 | 5 | 5 | 0 | 0
Oc1ccccc1C(Nc1nccs1)c1ccc2cccnc2c1O (stereo unspecified) | 0 | 20* | 1 | 8 | -2 | 8 | 3
CCc1c(Cc2cccc(F)c2)ncn1CCc1ccccc1OC | 0 | -2 | 0 | -2 | -54 | . | .
O=C([C@H]1[C@H](CO)[C@H]2Cn3c(ccc(-c4ccncc4)c3=O)[C@H]2N1CCC(F)(F)F)N1CCCCC1 | 0 | . | . | . | 1 | . | .
COC(=O)c1ccc(CN2CC(=O)N3[C@H](CO)[C@H](c4ccc(-c5ccccc5)cc4)[C@H]3C2)cc1 | . | . | . | . | -4 | . | .
O=C(COC(=O)c1c2c(nc3ccccc13)CCCC2)Nc1ccc2c(c1)OCO2 | . | 24* | -1 | 8 | . | 3 | 1
CC(C)c1cn(CC[C@H]2CC[C@@H](NC(=O)Nc3cc(Cl)cc(Cl)c3)[C@@H](CO)O2)nn1 | . | . | . | . | -19 | . | .
SMILES | FGF22 binding | ADAM10 inh | proKLK7 act | ADAM17 inh | Ecoli rRNA inh | ADAM10 confirm | ADAM17 counter
O=S(=O)(Nc1cc(C(F)(F)F)ccc1N1CCOCC1)c1ccc2ccccc2c1 | . | 24* | 0 | 8 | . | 6 | 3
CCOC(=O)C1CCN(C(=O)Cn2cc(C(=O)c3ccco3)c3ccccc32)CC1 | 0 | 64* | 0 | -4 | 4 | 4 | 2
COc1ccc(-c2cc(C(F)(F)F)nc(S(C)(=O)=O)n2)cc1 | . | -188 | 1 | -37 | . | . | .
COc1ccc(-c2cc(C(=O)Nc3cc(S(N)(=O)=O)ccc3C)c3ccccc3n2)cc1OC | 0 | -44 | -7 | -61 | . | . | .
Cc1ccc(N2CCN(CC(O)COc3cccc4ccccc34)CC2)cc1 (stereo unspecified) | -1 | 20* | 0 | 4 | -19 | 5 | 0
COC(=O)[C@]12C[C@H](CC(=O)NCc3cccc(C(F)(F)F)c3)C(=O)N(Cc3cccc4ccccc34)C1=C[C@H](C(C)C)O[C@@H]2C1CC1 | . | 25* | 0 | 3 | . | 10 | 3
O=C(c1ccncc1)N1CC(=O)N2[C@@H](CO)[C@H](c3ccc(-c4ccccc4F)cc3)[C@@H]2C1 | . | . | . | . | 4 | . | .
C[C@H]1CN([C@@H](C)CO)C(=O)c2cccc(NC(=O)Nc3ccccc3)c2O[C@@H]1CN(C)CC1CCCCC1 | -1 | . | . | . | -4 | . | .
C[C@@H]1CN([C@H](C)CO)C(=O)c2cc(NC(=O)NC3CCCCC3)ccc2O[C@@H]1CN(C)Cc1ccc(Oc2ccccc2)cc1 | -1 | . | . | . | -2 | . | .
O=[N+]([O-])c1ccccc1C1Nc2cccc3cccc(c23)N1 | . | 4 | -1 | 0 | . | . | .
COc1ccc2c3c(n(C)c2c1)[C@@H](CO)N(C(=O)C1CC1)CC31CN(C(=O)CN(C)C)C1 | 0 | . | . | . | 3 | . | .
COc1ccc(C(Nc2cc(C)ccn2)c2ccc3ccc(C)nc3c2O)cc1 (stereo unspecified) | 0 | 23* | 0 | 1 | 3 | 20* | 5
Cc1ccc(NS(=O)(=O)c2ccc(OCC(=O)Nc3cccc([N+](=O)[O-])c3)c(C)c2)cc1 | . | 23* | 0 | 3 | . | 7 | 3
